# High-throughput results as filed in PubChem BioAssay.
# MARV entry inh – qHTS for inhibitors of binding or entry into cells for Marburg Virus | Marburg virus pseudotyped entry inhibition, cell reporter | Potency, µM (highest dose often 37.8 µM), for the others: top-dose activity change, negative = inhibition, usual class: inhibitors | 1.8% of 300,000 active | AID 540276, 2011; calls by dose curve; tested in HEK293 cells; also: potency is read from the fitted curve at half-maximal effect; % is scaled to controls: 0 for no effect and ±100 for the full control effect
# Lassa entry inh – qHTS for Inhibitors of binding or entry into cells for Lassa Virus. 1.2% of 300,000 active. Potency, µM (series often up to 37.9 µM), for inactives: at the highest dose activity change, negative = inhibition, hits mostly inhibitors. Lassa virus pseudotype entry inhibition, cell reporter; calls by dose curve; tested in HEK293 cells; also: potency is read from the fitted curve at half-maximal effect; % is scaled to controls: 0 for no effect and ±100 for the full control effect; nearly all actives have a fitted effect of over 50% in size
# SARS PLP yeast – qHTS of Yeast-based Assay for SARS-CoV PLP. S. cerevisiae expressing SARS-CoV PLpro, growth rescue. Potency, µM (doses to about 32.9 µM), without a hit: top-dose activity, positive = growth rescue, hits mostly activators. 0.19% of 330,000 active. AID 485353, 2010; calls by dose curve; also: potency is read from the fitted curve at half-maximal effect; 0% is about no effect; nearly all actives have a fitted effect of over 55% in size
# HCMV inh – qHTS Assay for inhibitors of the human cytomegalovirus (HCMV). HFF cells, HCMV-luciferase reporter, 72 h; hits give low values. activity change, negative = inhibition, % at 57.5 µM. 4.5% of 410,000 active. AID 1259415, 2018; in the data active = activity change below about -60%; inconclusive = no clear call, values can overlap the other calls; inactive = above about -39%; also: % is scaled to controls: 0 for no effect and ±100 for the full control effect
#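 Inhibition of viral replication was scored as loss of reporter luminescence in HFFs infected with HCMV-luciferase (MOI 1 PFU/cell) for 72 h; compounds tested at 2 doses, normalized to buffer and Salinomycin controls.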
# FMDV inh – High Throughput Screening for Foot and Mouth Disease Virus Antivirals. FMDV antiviral cell-based qHTS. Potency, µM (top dose mostly 57.9 µM), for the others: at the highest dose activity change, negative = inhibition, most hits filed as inhibitors. 1.2% of 410,000 active. AID 1159524, 2015; calls by dose curve; tested in HEK293T cells; also: read-out not given here; potency is read from the fitted curve at half-maximal effect; % is scaled to controls: 0 for no effect and ±100 for the full control effect; nearly all actives have a fitted effect of over 45% in size
# HCV inh – qHTS Assay for Inhibitors of Hepatitis C Virus (HCV); Potency, µM (highest dose often 41.8 µM), without a hit: at the highest dose activity change, negative = inhibition, usual class: inhibitors; 3.4% of 340,000 active; AID 651820, 2012; Huh7.5.1 HCVcc-Cre infection, luciferase reporter, 44 h; active = well fitted inhibition curve with a large enough effect; inconclusive = small, poorly fitted or top-dose-only effect, or another doubt; inactive = no such curve, though single readings can be large or run the other way; also: potency is read from the fitted curve at half-maximal effect; % is scaled to controls: 0 for no effect and ±100 for the full control effect
#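 Cells (1,000/well) were plated 4 h before compound, then infected with HCVcc-Cre virus (~0.5 moi). After 44 h further culture, infection was read as luciferase luminescence following a 15 min substrate incubation at room temperature.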
# * = called active by the depositor; ? = inconclusive; / = no result given; [ ] = dose if it differs, or a comment. Only some compounds are listed: those with a hit (about 8% of all), similar ones and a draw of the others.
SMILES,MARV entry inh,Lassa entry inh,SARS PLP yeast,HCMV inh,FMDV inh,HCV inh
O=C(CCn1c2c(c3ccccc31)CCCC2)NNC(=O)c1ccc(Cl)c([N+](=O)[O-])c1,-9%,-4%,-3%,-29,3%,10µM*
CCOC(=O)COc1ccc(C)cc1C(=O)c1ccn2nc(-c3ccc(C)cc3)cc2n1,0%[46.1 µM],25%[46.1 µM],/,1,-20%,/
O=[N+]([O-])c1cc(-c2cnc3ccccc3n2)ccc1Oc1ccc(Cl)cc1,/,/,-6%,44,25%,?
COc1ccc2[nH]cc(C(=O)CCl)c2c1,/,/,0%,-100*,28µM*,?
CCN(CC)c1ccc(NC(=O)CN2C(=O)CSc3ncccc32)c(C)c1,/,/,6%,-86*,?,3.5µM*
Cc1c(C(=O)N2CCCCC2)oc2ccc(S(=O)(=O)N3CC(C)CC(C)C3)cc12 (centres undefined),11µM*,?,1%,/,?,?
COc1ccc(CNC(=O)Nc2ccc3c(c2)N(C)C(=O)c2ccccc2S3)cc1,-8%[46.1 µM],23%[46.1 µM],/,-28,-17%,/
CCOc1ccc(CCN2C(=S)N([C@@H](CC(C)C)CN3CCCC3CN3C(=S)NC[C@@H]3CC(C)C)C[C@@H]2Cc2ccc(O)cc2)cc1 (some centres undefined),/,/,/,-40,-23%,0.56µM*
CCC1CSC(Nc2ccc(C(=O)/C=C/c3ccc(OC)c(OC)c3)cc2)=N1 (centres undefined),?,23µM*,-41%,-101*,25µM*,?
COc1ccc(C)cc1NC(=O)N1CCN(c2cc(-c3noc(C)n3)ccc2C)CC1,/,17%[46.1 µM],/,-19,-26%,/
CCOc1ccc(NC(=O)CCNc2c(N3CCCC3)c(=O)c2=O)cc1,?,0%,3%,-61*,-7%,0%
Cc1ccc(F)cc1NC(=O)Cn1c(=O)nc(-c2ccccc2F)c2cc(Cl)ccc21,/,-5%[46.1 µM],/,-3,16%,/
N#CCc1ccc(OCCCN2CCC(C(O)(c3ccccc3)c3ccccc3)CC2)cc1,/,/,/,13,-25%,/
[O-][n+]1onc2c1CCc1c-2nc(-c2ccccc2)n1OCc1ccccc1,-19%,-7%,0%,-16,-29%,14%
CCN(CC)C1=CC(=[N+]2CCCC2)CC(C)(C)C1,1.3µM*,?,?,-95*,?,?
C=C(COC)C1=CCC(C(=O)OC)(C(=O)OC)[C@@H](C[N+](=O)[O-])c2ccccc21,60%[14.2 µM],/,/,/,/,/
CC(C)=CCC/C(C)=C/CNC(=O)C[C@H]1C[C@H](C(=O)N(C(C)C)C(C)C)[C@@]2(C)c3[nH]c4cc(-c5ccco5)ccc4c3CCN2C1=O,/,/,-1%,-15,0%,-22%[8.37 µM]
CCOC(=O)c1c(NC(=O)c2cccs2)sc(C)c1CC,?,-17%,-5%,-38,-24%,8.9µM*
CCCc1ccc(C(=O)NNc2cccc(C)c2)cc1,4µM*,?,-3%,22,27%,-26%
CCOC(=O)c1cc(-c2ccccc2)n(CC(=O)Nc2cc(Cl)c(OC)cc2OC)c1C,/,4%[46.1 µM],/,33,-11%,/
COc1ccc(N2CCN(c3c(S(=O)(=O)c4ccccc4)cnc4ccc(OC)cc34)CC2)cc1,8.9µM*,?,-72%,?,0%,11µM*
COc1ccc(NS(=O)(=O)c2cccc(C(=O)NCC3(N4CCOCC4)CCCCC3)c2)cc1,?,?,1%,-67*,24%,1%
CCOc1ccc(C(=O)Nc2cc(C)ccn2)cc1,?,?,-14%,-65*,-88%,-11%
COc1cc(OC)c(NC(=O)Nc2ccc3c(c2)N(C)C(=O)c2ccccc2S3)cc1Cl,10µM*,-24%[46.1 µM],/,1,12%,/
O=c1c(-c2ccc(O)cc2)coc2c(C3OC(CO)C(O)C(O)C3O)c(O)ccc12 (centres undefined),/,/,/,/,-8%,/
O=C(C1CCCCN1S(=O)(=O)c1ccccc1)N1CCCCC1 (centres undefined),0%,7%,1%,-7,-9%,?
COc1ccccc1-c1ccc(OCCCN2CCC(C(O)(c3ccccc3)c3ccccc3)CC2)cc1,/,/,/,-99*,/,/
COc1ccc(Cn2c(=O)[nH]c3cc(C(=O)Nc4ccc(N5CCN(C)CC5)cc4)ccc32)cc1,?,0%,27%,-26,-14%,?
